This passage reports outcome and activation (H2AX phosphorylation) results from PubChem BioAssay (Tox21).

Results filed as inconclusive are left out. Values without a mark were called inactive. Active and inactive are the calls of the source. Calls come from the whole dose curve; as a rule, active = well fitted activation curve with a large enough effect in the signal ratio in the repeat runs (not every such curve was filed as active); inconclusive = weak or mixed curves; inactive = flat fitted curve, though single readings scatter; the % refers to the signal ratio.
% is set by controls: 0 for no effect and ±100 for the full control effect.

The experiment in a line: qHTS assay to identify small molecule agonists of H2AX (AID 1224845). The following applies: CHO-K1 phospho-H2AX Ser139 HTRF, 3 h; series mostly up to 154 µM. The source says:
National Center for Advancing Translational Sciences [NCATS]
NIH Chemical Genomics Center [NCGC]
U.S. Environmental Protection Agency [EPA]
National Institutes of Environmental Health Sciences [NIEHS]
National Toxicology Program [NTP]
U.S. Food and Drug Administration [FDA]
HTRF phospho-H2AX (Ser139) assay (Cisbio Bioassays, US) enables the quantitative detection of the histone variant H2AX when phosphorylated on serine 139. When double-stranded DNA breaks, either by ionizing radiation or endogenous physiological processes, H2AX becomes phosphorylated at Ser139. This phospho-Ser139 serves as a sensitive biomarker for the detection of such breaks, localizing the site of DNA repair. So, HTRF phospho-H2AX Ser139 is a pertinent assay to study genome stability, the cell cycle, DNA repair, and it serves as a biomarker for cancer, and to understand aging. Wild type CHO-K1 cells were used to identify the inducers of Phospho-H2AX Ser 139 from the Tox21 10K compound collections.
Tox21 Assay Protocol Summary:
The CHO-K1 cells suspended in culture medium containing 10% FBS were dispensed at 1000 cells/ 3 ul/well in 1536-well white wall/solid bottom plates (Greiner Bio-One North America, NC) using a Multidrop Combi (Thermo Fisher Scientific Inc., Waltham, MA). After the assay plates were incubated at 37C overnight, 23 nl of compounds at 15 concentrations (from 5-48 columns) or positive control (from 1 to 4 columns) were transferred to the assay plates using a Pintool station (Wako, San Diego, CA) into each well resulting in a final DMSO concentration of 0.76%. After 3hr incubation at 37C, 1 uL/well Supplemented Lysis buffer (diluted 100 fold blocking reagent in lysis buffer) (HTRF Phospho-H2A.X (S139) Assay kit from Cisbio US Inc., Bedford, MA) was added using a Flying Reagent Dispenser (FRD) (Aurora Discovery, CA). After 10sec spin at 1000 rpm in a plate centrifuge, the assay plates were incubated at room temperature for 30 min. Then followed by the addition of 1 uL/well detection buffer (containing a mixture of two antibodies, one labeled with cryptate, Anti pH2AX (S139)-K and another labeled with d2, Anti H2AX-d2) using FRD. After incubation at room temperature for 24 hr, the time resolved fluorescence at excitation 320 nm and emissions at 665 nm and 620 nm was measured using an Envision plate reader (PerkinElmer, Waltham, MA).
(In general: qHTS replaces the single test concentration by a dilution series.)
`O=P(O)(O)CN(CP(=O)(O)O)CP(=O)(O)O`: the outcome was inactive.

On to `CC(C)(C)C(=O)Cl`, for which the compound was called inactive.

Regarding `CCCCCCCCSC(=O)Oc1cc(Cl)nnc1-c1ccccc1`, the compound was classed as inactive.

As to `NC(=O)OCCCc1ccccc1`, the result was inactive.

In the case of `O=C(NC(=O)c1c(F)cccc1F)Nc1cc(Cl)c(F)c(Cl)c1F`, the compound was called inactive.

As to `CCN1CCCC1CNC(=O)C(O)(c1ccccc1)c1ccccc1` (stereo not given), the outcome was inactive.

Consider `COc1cc(CCN)cc(OC)c1OC`, for which the outcome was inactive.

On to `Clc1cc2c(cc1Cl)Oc1cc(Cl)c(Cl)cc1O2`, for which the activation (H2AX phosphorylation) is -2.07% [at 0.582 µM].

As for `O=C1CC(=O)NC(=O)N1`, the compound was classed as inactive.

On to `CC(C)N(Cc1ccccc1)C(=O)C(C)(C)C`, for which the compound was classed as inactive.

Regarding `O=C(CCl)NCO`, the outcome was inactive.

Regarding `CC(C)C(C)(N)C#N` (stereo not given), the result was inactive.

Take `CC(=NC#N)N(C)Cc1ccc(Cl)nc1`: the compound was called inactive.

Regarding `C[C@H](N)C(=O)c1ccccc1`, the compound was called inactive.

Turning to `CCc1cc(OC)c(C[C@H](C)N)cc1OC`, the outcome was inactive.

Regarding `CCN(CCO)CCn1c(Cc2ccccc2)nc2c1c(=O)n(C)c(=O)n2C`, the compound was classed as inactive.

Take `CCNc1nc(Cl)nc(NC(C)(C)C)n1`: the compound was called inactive.

With `CNC(=O)Oc1ccccc1C(C)C`, the compound was called inactive.

In the case of `CC(C)(C1CCC(O)CC1)C1CCC(O)CC1` (stereo not given), the outcome was inactive.

On to `NC(=O)CS(=O)C(c1ccccc1)c1ccccc1` (stereo not given), for which the outcome was inactive.

Consider `CCC1(c2cccc(O)c2)CCCCN(C)C1` (stereo not given), for which the call was inactive.

Consider `CC1=C2[C@H]3OC(=O)[C@@H](C)[C@@H]3CC[C@@]2(C)C=CC1=O`, for which the result was inactive.

On to `CCOC(=O)c1ncn2c1CN(C)C(=O)c1c(I)cccc1-2`, for which the compound was classed as inactive.

For `CN=CNc1ccc(C)cc1C`, the call was inactive.

Consider `CCCCCCC(=O)CCCCCC/C=C/C[C@@H](O)[C@H](O)[C@@](N)(CO)C(=O)O`, for which the activation (H2AX phosphorylation) is -0.061% [at 31.6 µM].

`ClCCCCCCCl`: the compound was classed as inactive.

For `N#CN`, the compound was classed as inactive.

`Cc1ccc2c(c1)C1CN(C)CCC1N2` (stereo not given): the activation (H2AX phosphorylation) is -0.451% [at 31.6 µM].

Consider `Cc1ccc2cc(C)ccc2c1`, for which the call was inactive.

`O=c1[nH]c2ccccc2o1`: the compound was classed as inactive.

`COC(=O)c1ccc(CBr)cc1`: the outcome was inactive.

Turning to `Cc1cc(OC(=O)N(C)C)nn1C(=O)N(C)C`, the compound was classed as inactive.

Turning to `Oc1ccc(Cc2ccc(O)cc2)cc1`, the result was inactive.

As for `CCCOc1nn(C(=O)NS(=O)(=O)c2ccccc2C(=O)OC)c(=O)n1C`, the compound was classed as inactive.

For `N[C@@H](Cc1ccc(Oc2cc(I)c(O)c(I)c2)c(I)c1)C(=O)O`, the compound was called inactive.

In the case of `CCOc1cc(OP(=S)(OC)OC)nc(CC)n1`, the outcome was inactive.

For the compound `CCN[C@@H](C)Cc1cccc(C(F)(F)F)c1`, the outcome was inactive.

Turning to `CCCC(C)C1(CC)C(=O)N=C(S)NC1=O` (stereo not given), the call was inactive.

With `CN(CCO)CCO`, the compound was called inactive.

Turning to `CCN(CC)CCOC(=O)C(O)(c1ccccc1)c1ccccc1`, the outcome was inactive.
